Tg IFNy HTS: blocks Toxoplasma gondii growth in the presence of IFN-gamma | AID 1259416 | activity change, negative = inhibition, % (concentration not given with the values) | Toxoplasma gondii growth in IFN-gamma-treated host cells; stronger effect = lower value | 69,000 tested, 3.8% active; in the data active means activity change below about -70%, passing the limit was not always enough;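 further: host cells are HeLa cells infected with Toxoplasma gondii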
Numbers stand for hits; - = inactive; ! = repeats disagree. Shown is part of a subset that was picked to be rich in hits.

SMILES | Tg IFNy HTS
O=C(Nc1cccc(-c2cc3ccccc3oc2=O)c1)c1ccc(Br)o1 | -
CCCNC(=O)C1=C(C)C(=O)OC12CCN(S(=O)(=O)c1cccs1)CC2 | -
Cc1ccc(Nc2nc(C(=O)NCc3ccc(N(C)C)cc3)nc3ccccc23)cc1 | -
CCCN1C(=O)CCc2cc(NC(=O)CCOC)ccc21 | -
COCCN1C(=O)CCc2cc(NC(=O)C3CC3)ccc21 | -
Cn1c(=O)n(C)c2cc(NC(=O)CSc3ncc(C#N)c(N)n3)ccc21 | -
OCCNc1ncnc2ccc(-c3cccc4[nH]ccc34)cc12 | -
COCC(=O)NCc1cnc(N(C)C)nc1-c1cn(C)c2ccc(OC)cc12 | -
c1ccc(CSc2nnnn2-c2ccc3c(c2)OCO3)nc1 | -
COc1ccc(-c2csc(NC(=O)c3ccccc3C)n2)cc1 | -
Nc1nnc(Cc2nc3ccccc3s2)s1 | -
COc1ccc(-c2cc(-c3ccccc3)c(-c3ccccc3)o2)cc1 | -
O=C(Nc1ccc(F)cc1)c1cccnc1Oc1ccccc1 | -
O=C(c1ccc(Cl)cc1)N1CCC2(CC1)Nc1ccc(Cl)cc1-n1cccc12 | -
Cc1ccc2c(c1)cc(S(=O)(=O)c1ccccc1)c(=O)n2CC(=O)NCC1CCCO1 (centres undefined) | -
Oc1[nH]c2ccccc2c1N=Nc1nc(Nc2ccccc2)nc(N2CCOCC2)n1 | -99
CCN1c2cc(C)ccc2-n2cccc2C12CCN(S(=O)(=O)c1ccc(C(C)(C)C)cc1)CC2 | -
Cc1cccc(NC(=O)N2CCC(c3nc(C(=O)N(C)C)c(C)o3)CC2)c1C | -
CC(NC(=O)c1nc(Nc2ccc(F)cc2)c2ccccc2n1)c1ccccc1 (centres undefined) | -
Cc1cc(C)c2nc(-c3ccccc3)cc(C(=O)O)c2c1 | -
O=C(Oc1cccc2cccnc12)c1ccccc1 | -
COCCN1C(=O)CCc2cc(NC(=O)c3ccc4c(c3)OCO4)ccc21 | -
Cc1oc(-c2ccc(C(=O)NCCc3ccco3)cc2)nc1CN1CCN(c2ccccc2)CC1 | -
CSc1ccc(NC(=O)N2CCC(c3nc(C(=O)N4CCCC4)c(C)o3)CC2)cc1 | -84.4
CCCCc1nc(Cl)c(CN2CCCC(c3n[nH]c(=O)n3CC)C2)[nH]1 (centres undefined) | -
SMILES | Tg IFNy HTS
CCN(CC)C(=O)CSc1nnc2c(n1)[nH]c1ccc(C)cc12 | -
COc1cccc(-c2ccc3c(C4CCCN4Cc4ccncc4)nnn3c2)c1 (centres undefined) | -
O=C(Cc1ccc2c(c1)CCC2)NCCN1CCC(O)(c2ccc(F)cc2)CC1 | -76
O=C1CCC2(CCCN(c3ncccn3)C2)N1Cc1cccnc1 (centres undefined) | -
Cc1ccc(C(=O)N2CCNC(=O)C(Cc3ccc(-c4ccccc4)cc3)C2)s1 (centres undefined) | -
C[C@H](CO)N1C[C@H](C)[C@@H](CN(C)Cc2ccc(F)cc2)Oc2cc(C#CC(C)(C)O)ccc2S1(=O)=O | -95
COCC(=O)N1CC[C@@H](OCC2CC2)[C@H]1Cc1ccncc1 | -
CNC(=O)[C@H]1C[C@@H]2CN(C(=O)NCCc3ccccc3)C[C@H]1O2 | -
CCN1c2ccccc2-n2cccc2C12CCN(C(=O)Nc1ccccc1C)CC2 | -82
Cc1ccccc1NC(=O)c1c(O)c2cccnc2n(-c2cccc(F)c2)c1=O | -94.0
COc1ccccc1C(=O)NCCc1sc(-c2cccc(F)c2)nc1C | -
COc1ccc(S(=O)(=O)Nc2ccc3c(c2)C(=O)N([C@H](C)CO)C[C@@H](C)[C@@H](CN(C)Cc2ccc(C(F)(F)F)cc2)OCCCC[C@@H](C)O3)cc1 | -
COc1ccc2[nH]c(CN3CCn4cncc4C3)c(C)c2c1 | -
CCOC(=O)Cn1cc(CN2CCCC2c2cc(C(C)C)on2)c2ccccc21 (centres undefined) | -
Cc1nc(-c2ccc(F)cc2)sc1CCNC(=O)c1ccccc1F | -
COc1ccc(-c2nc(NCCN3CCC(C)CC3)c3ccccc3n2)cc1 | -
Cc1ccccc1-c1ccc2c(c1)O[C@H](CN(C)C(=O)Nc1ccc(C(F)(F)F)cc1)[C@@H](C)CN([C@H](C)CO)S2(=O)=O | -97
c1coc(-c2nnc3n2C2(CCCC2)Cc2ccccc2-3)c1 | -
c1cnc(-c2noc(Cn3cc4c(n3)CCC4)n2)cn1 | -
COC[C@]12CCC[C@@H]1CN(S(=O)(=O)c1ccc(C)cc1OC)C2 | -
COc1ccc(NC(=O)Nc2ccc(-c3nc(-c4ccccc4)co3)cc2)cc1Cl | -
CC(C)c1ccc(C(=O)N2CCc3c(ncnc3N(C)C)C2)c(=O)[nH]1 | -
CCC(=O)N1CCC2(CC1)CC(CC(=O)Nc1cccnc1)c1ccccc1O2 (centres undefined) | -
COc1ccc(-c2ccc(C(=O)N3CCCC(c4ccccc4)CC3)cn2)cc1 (centres undefined) | -
Cc1cc(-n2cnc3c(C)ncnc32)ccc1NC(=O)c1cccnc1 | -
SMILES | Tg IFNy HTS
CN[C@H](C(=O)N[C@H](C(=O)N(C)[C@H](/C=C(\C)C(=O)O)C(C)C)C(C)(C)C)C(C)(C)c1ccccc1 | -71.3
CCCN1C(=O)CCc2cc(NC(=O)Cc3ccc(Cl)cc3)ccc21 | -
CCS(=O)(=O)N1C[C@@H](c2nc(C)no2)C[C@@H]2OCC[C@@H]21 | -
CC1CCN(S(=O)(=O)c2ccc3c(c2)CCC(=O)N3CC(=O)Nc2ccc3c(c2)OCCO3)CC1 | -88
CC(C(=O)NCc1cn2c(n1)SCC2)N1C(=O)c2cccc3cccc1c23 (centres undefined) | -
CC(C)CCN1C2(CCN(C(=O)NC3CCCC3)C2)c2ccccc2S1(=O)=O (centres undefined) | -87
COc1ccc(-c2cc3c(n(C)c2=O)CCN(C(=O)CCc2scnc2C)C3)c2ccc(C)nc12 | -
COc1ccc(-c2nc(Cn3nnc(-c4nc(-c5ccc(OC(C)C)cc5)no4)c3C)c(C)o2)cc1 | -
CC(C)c1cc(C(=O)Nc2ccc(Cn3cncn3)cc2)cs1 | -
CC(C)CC(c1nnnn1C1CCCC1)N1CCN(Cc2ccc3c(c2)OCO3)CC1 (centres undefined) | -
C[C@@H]1CN([C@@H](C)CO)S(=O)(=O)c2ccc(C#CC3(O)CCCC3)cc2O[C@H]1CN(C)C(=O)Nc1cccc(F)c1 | -92
Nc1[nH]nc2nc3ccccc3nc12 | -
O=C(Nc1ccc2c(c1)CCC2)C1CC(=O)N(CCc2c[nH]c3ccc(Cl)cc23)C1 (centres undefined) | -111.3
Cc1oc(-c2cc3c(cc2Cl)OCO3)nc1CN1CCCCC1CCn1cccn1 (centres undefined) | -
Cc1cc(NC(=O)c2ccccc2)no1 | -
